# From ChEMBL document CHEMBL4888484, “Replenishing the malaria drug discovery pipeline: Screening and hit evaluation of the MMV Hit Generation Library 1 (HGL1) against asexual blood stage Plasmodium falciparum ,using a nano luciferase reporter read-out” (2022)
# The whole screen tested about 4,800 compounds, of which about 410 (8.5%) showed an effect of 50% or more. For the sample, strong results were picked, then their nearest neighbours and some compounds at random.
# System: Plasmodium falciparum
# Assay: Confirmatory screen in NF54 pLDH assay, in single point, at 2uM, 72h
# Assay type: functional, Erythrocyte
# Conditions: timepoint 72 hour
row,Compound,% Inhibition [%]
1,O=C(CN1C=CCC=C1c1nc(-c2ccc(Br)cc2)cs1)c1ccccc1,46
2,Cc1ccc(Nc2ccc(N3CCNCC3)nn2)nc1,58
3,Oc1cc(OCc2ccccc2F)ccc1-c1[nH]ncc1-c1ccccc1,72
4,COCc1ncc(-c2noc(C3CC4CCC3C4)n2)c(N)n1 (centres undefined),-14
5,COCCCn1c(NS(=O)(=O)c2ccc3ccccc3c2)c(S(=O)(=O)c2ccc(C)cc2)c2nc3ccccc3nc21,16
6,Nc1nc(C2CC(N)C2)cc(N2CCC(Oc3ccccc3Cl)CC2)n1 (centres undefined),65
7,Fc1ccc(COc2ccc3ccccc3c2CNc2ccc(Br)cc2)cc1,10
8,C[C@H]1C[C@@H](O)CCN1C(=O)c1cccc2sc(C(F)(F)F)nc12,3
9,COc1ccccc1-n1c(=O)n(C2CCCC2)c(=O)c2c1ncn2Cc1ccccc1Cl,34
10,CCc1cc(C(=O)N2CCC[C@H](C)C2)c2c(C3CC3)nn(-c3ccccc3)c2n1,4
11,Cc1c(NC(=O)c2ccccc2-c2ccccc2)ccc(N2CCCC2=O)c1NC(=O)c1ccccc1-c1ccccc1,-15
12,Cc1cc(N(C)CCC2CC2)nc([C@H](C)N(C)CCC2CC2)n1,61
13,Fc1cc(Cl)cnc1N1CCC2(CCOCC2)C1,12
14,O=C(c1ccccc1)C1C(c2ccccc2)N1C(=O)c1ccc(Cl)cc1Cl (centres undefined),6
15,COc1ccc(CCNC(=O)CCCC(=O)NCc2ccccc2)cc1OC,-14
16,CC(C)c1nnc(Cn2nnc(-c3ccncn3)n2)s1,-12
17,CC(=O)Nc1cccc(NC(=O)[C@H]2CC[C@H](Cn3c(O)nc4ccccc4c3=O)CC2)c1,5
18,O=C(Cc1ccccc1)Nc1c2c(nc3c1CCC3)CCCC2,8
19,CC1CN(C(=O)C(C(C)C)N2CC(C)OC(C)C2)CCO1 (centres undefined),-12
20,Cc1ccc(S(=O)(=O)c2c(NS(=O)(=O)c3ccccc3)n(CCc3ccccc3)c3nc4ccccc4nc23)cc1,102
21,Clc1cccc(N2CCN(Cc3ccc(OC4CCNCC4)cc3)CC2)c1,14
22,COc1ccc(C)cc1NC(=O)[C@H]1CCCN(c2cn[nH]c(=O)c2)C1,-8
23,CC(C)CC[C@@H](CCNCCN(C)C)c1ccc(Cl)cc1,103
24,CCNC(=O)c1ccc(-c2nc(CS(=O)(=O)c3ccccc3)c(C)o2)cc1,-10
25,CCCC(=O)N1CCC(OC(=O)c2cnc3ccc(F)cc3c2)CC1,-10
26,CCS(=O)(=O)Nc1ccc(Br)cc1Cl,-1
27,COc1ccccc1N1CCN(Cc2nc3ccccc3c(=O)n2-c2ccc(F)cc2)CC1,12
28,CNC(=NCC(C)(C)c1ccc(OC)cc1)NC,7
29,Cc1ccnc(-c2noc(Cn3c(=O)c(C)cn(C)c3=O)n2)c1,4
